The record followed here is PubChem BioAssay AID652010 (The Scripps Research Institute Molecular Screening Center, 2013).

Out of some 370,000 compounds screened, about 4,100 (1.1%) were called active. This is one part of a sample in which actives are shown more often than they occur. A number with no mark means an inactive call.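 Rule for the calls: active = inhibition above the mean over all tested compounds plus 3 SD (cut at about 3.6% in these data); inactive = the rest.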

The assay in a line: DAX1 (NR0B1) inhibitors on StAR promoter, primary screen, cell-based, luminescence, SF-1 (NR5A1), full-length DAX-1 (AID 652010).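 Note: 0% = DAX-1 cells with DMSO and 100% = cells lacking DAX-1 with DMSO.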 The conditions noted are these: HEK293T StAR-luciferase reporter, SF-1/DAX-1 repression relief; at 6.8 µM; active compounds read high. On the technique in general: A reporter such as luciferase makes a cellular process visible.
For `Cc1cc(C)c2c(c1)NP(=S)(c1ccccc1)N2` (stereo not given), the inhibition (in general, the relative decrease from the control value, in per cent) was 4.45% (active).
In the case of `COc1ccc2c(c1)NP(=S)(c1ccccc1)N2` (stereo not given) it was 6.3% (active).
As to `C[C@]12CCC3C(CC[C@H]4[C@H](O)[C@H](O)CC[C@]34C)C1CCC2=O` (stereo not given in full), the inhibition is -0.89%.
With `Cc1nc2nc(C)c(CCC(=O)N3CCC4(CC3)OCCO4)c(C)n2n1` the figure was 0.57%; with `CCOc1cccc(=NC2CCCCC2)c2c(C)[nH]c(C)c12`, -0.76%; with `COP(=O)(Sc1ccccc1)C(Cc1ccccc1)NC(=O)OCc1ccccc1` (stereo not given), -2.01%.
In the case of `CC(=O)N1CN2CN(C(C)=O)CC(C(=O)c3ccc(Br)cc3)(C2)C1` it was 0.07%; in that of `Cc1c(Oc2cc(NN3CCCCC3)c([N+](=O)[O-])cc2[N+](=O)[O-])cccc1[N+](=O)[O-]`, 0.11%; in that of `Cc1ccccc1CCC[C@@H](CC1CCCCC1)CN(C)C(=O)Oc1ccccc1`, -0.86%.
With `c1cncc(CNC2=NCCC2)c1` the figure was 0.16%.
